In PubChem BioAssay (NCI) one finds growth data, which are given here for 15 molecules.

Compounds without any hit were thinned out: in the full panel of roughly 83,000, 20% have a hit.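 Note: values are percent growth. 100 is the growth of untreated cells, values between 100 and 0 indicate rising inhibition; between -100 and 0 indicates cell death.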 A number with no mark means an inactive call. Activity calls are given as the source filed them. Rule for the calls: active = growth percent below 10; inactive = the rest.

What all share (assay): NCI-60 one-dose screen, 48 h (100 = growth as untreated, 0 = no growth, -100 = all killed)
What all share (conditions): 10 µM

The test system of assay [1] is NCI-H23 lung.
The subject of assay [2] is NCI-H226 lung.
Assay [3] concerns NCI-H322M lung.
Assay [4] relates to HOP-62 NSCLC.
Assay [5] concerns NCI-H460 lung.
In assay [6] the test system is HOP-92 NSCLC.
The subject of assay [7] is NCI-H522 lung.
Assay [8] deals with A549/ATCC NSCLC.
For assay [9], the system named is 786-0 renal.
For assay [10], the system named is COLO 205 colon.

On to `O=c1cc(-c2ccccc2)[nH]c2c1CCCC2`, for which the growth in [1] was 32.1%; in assay [2] it was 54.3%; in assay [3], 50.8%; in [4], 28.8%; in [5], 7.59% (active); in assay [6], 46.7%. For the same molecule, the growth in assay [7] was 13.6%; in [8] it was 36.6%; in [9], 36.4%; in assay [10] it was -10.1% (active).
Turning to `CC1(C)N=C(N)N=C(N)N1c1cccc(Br)c1`, the growth in assay [1] is 20.8%; in assay [2] it was 58.8%; in [3] it was 46.9%; in assay [4], 15.4%; in assay [5], 18.2%; in assay [6], 83%. Also, the growth in [7] was 52.5%; in assay [8], 30.6%; in assay [9], 10.3%.
For `Cc1cc(C)c(N)c(S(=O)(=O)O)c1`, the growth in [1] was 92%; in assay [2] it was 96.4%; in assay [3], 108%; in assay [4], 91.8%; in assay [5], 102%; in assay [6], 99%. Also, the growth was 97% in [7], 114% in assay [8] and 97.2% in [9].
In the case of `O=C(CCNNC(=O)c1ccncc1)NCc1ccccc1`, the growth was 95.8% in assay [1]; 90.7% in [2]; 110% in assay [3]; 98.3% in assay [4]; 102% in assay [5]; 97.8% in assay [6]. Further, the growth in assay [7] was 58.2%; in assay [8], 104%; in assay [9] it was 107%.
As for `Cc1ccc(C)n1-c1ccsc1C(=O)NNC(=O)C(Cl)Cl`, the growth in assay [1] is 98.4%; in assay [2], 93%; in [3], 98.6%; in assay [4] it was 96.6%; in [5] it was 104%; in [6] it was 90.5%. Also, the growth is 91.9% in [7], 102% in assay [8], 101% in assay [9] and 120% in assay [10].
As for `CC(=O)Oc1ccc(Br)cc1C(=O)O`, the growth is 98.6% in assay [1]; 99% in assay [2]; 101% in assay [3]; 86.9% in [4]; 106% in assay [5]; 97.8% in [6]. For the same molecule, the growth in [7] was 91.4%; in assay [8], 103%; in assay [9], 97.4%.
Consider `Nc1ccc(CC(=O)O)c(N)c1`, for which the growth in [1] is 92.3%; in assay [2] it was 92%; in [3], 97.6%; in assay [4], 102%; in [5], 103%; in assay [6] it was 94.5%. In addition, the growth in assay [7] was 99.3%; in [8], 99.7%; in [9] it was 107%.
As for `CC1(C)N=C(N)N=C(N)N1c1ccc(Cl)cc1`, the growth in assay [1] is 37.2%; in assay [2], 76.1%; in assay [3], 59.2%; in [4], 36.9%; in [5] it was 18.3%; in [6], 132%. Besides, the results for the growth in assay [7], in assay [8] and in assay [9] were 46.6%, 27.4% and 17.7%, respectively.
Regarding `Cc1cc2nc(CC(=O)c3cccc([N+](=O)[O-])c3)c(=O)[nH]c2cc1C`, the growth in assay [1] was 80.3%; in [2], 90.7%; in assay [3], 93.8%; in [4] it was 101%; in assay [5], 87.6%; in assay [6] it was 74.9%. Besides, the growth in assay [7] was 70.4%; in [8], 97.9%; in [9], 85.5%; in assay [10] it was 110%.
`CC(C)=C(NC(=O)c1ccccc1)C(=O)O`: the growth is 107% in [1]; 103% in [2]; 104% in [3]; 115% in assay [4]; 111% in assay [5]; 84.5% in assay [6]. Besides, the growth in [7] is 92.3%; in [8], 105%; in assay [9], 112%; in assay [10], 112%.
In the case of `CCOC(=O)c1[nH]c(C)c(C(C)=O)c1C`, the growth was 94.2% in assay [1]; 103% in assay [2]; 101% in assay [3]; 89.7% in assay [4]; 103% in [5]; 51% in assay [6]. Further, the growth is 83.8% in [7], 105% in assay [8], 83.5% in [9] and 115% in assay [10].
With `Cc1cccc(C(=O)N(C(C)C)C(C)C)c1`, the growth was 102% in assay [1]; 87.7% in assay [2]; 104% in [3]; 86.4% in assay [4]; 99.2% in [5]; 79.6% in assay [6]. Further, the growth in assay [7] is 79.9%; in [8], 86.3%; in assay [9], 99.7%.
For the molecule `COc1ccc(NC(=O)CCl)cc1`, the growth in assay [1] was 61.7%; in [2], 82.5%; in assay [3] it was 99.1%; in assay [4], 81.1%; in assay [5], 83.1%; in assay [6] it was 87.3%. Moreover, the growth in [7] is 47.8%; in assay [8], 84.6%; in assay [9], 80.7%.
Consider `Cc1cc(=O)cc(C)n1-c1ccccc1`, for which the growth in assay [1] was 96.5%; in [2], 96.3%; in assay [3], 106%; in assay [4], 99.6%; in assay [5], 107%; in [6] it was 90.6%. Further, the growth is 102% in assay [7], 99.1% in [8], 90% in assay [9] and 106% in assay [10].
As to `N#Cc1c(N)sc(=S)c2c1CCCC2`, the growth in assay [1] is 101%; in assay [2], 104%; in [3] it was 123%; in assay [4], 104%; in [5] it was 115%; in assay [6] it was 103%. The growth was 102% in [7], 105% in [8], 104% in [9] and 111% in assay [10].
